From PubChem
esBAF inh = blocks esBAF chromatin remodeling in mouse ES cells; Bmi1-luciferase knock-in reporter, 24 h; 100% = twice the neutral-well signal; reporter increase, % at 12.5 µM; hit rate 2% among 350,000; in the data active = activation above about 40%;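 also: 0% = median of the plate's neutral control wells and 100% = double that signal; a rise in the Bmi1 reporter signal indicates esBAF inhibition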
Rtt109 HAT inh = C. albicans Rtt109 histone acetyltransferase inhibition. AID 540336. purified Rtt109/Vps75, ThioGlo CoA-SH fluorescence, 4 h. hit rate 0.16% among 330,000. inhibition, % at 34.9 µM. Q5AAJ8;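 active = inhibition of at least 50% in every replicate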
Target sequence (Q5AAJ8 whole entry, looked up): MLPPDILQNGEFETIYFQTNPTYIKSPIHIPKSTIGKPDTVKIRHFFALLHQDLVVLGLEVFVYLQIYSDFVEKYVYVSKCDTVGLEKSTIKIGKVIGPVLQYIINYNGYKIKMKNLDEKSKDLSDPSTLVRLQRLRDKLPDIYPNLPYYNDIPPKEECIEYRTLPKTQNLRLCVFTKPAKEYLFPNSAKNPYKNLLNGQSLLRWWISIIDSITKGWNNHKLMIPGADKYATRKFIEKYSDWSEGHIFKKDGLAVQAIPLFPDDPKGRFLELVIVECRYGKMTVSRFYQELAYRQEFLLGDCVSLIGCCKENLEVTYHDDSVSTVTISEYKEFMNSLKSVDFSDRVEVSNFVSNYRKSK
dFosB act-1 = enhances mouse delta FosB homodimer DNA binding | hit rate 0.99% among 340,000 | activation, % at 25 µM | P13346 | purified delta FosB, TAMRA-CDK5 oligo fluorescence polarization; percent of positive-control signal above neutral wells;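 active = mean activation above about 17%, with every replicate also reaching it, limit read from the data, passing the limit was not always enough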
CDK5 p35 inh = CDK5/p35 (human) kinase inhibition; hit rate 0.01% among 330,000; Recombinant CDK5/p35, ADP-Glo luminescence, 60 min; inhibition, % at 10 µM; Q00535+Q15078;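 active = highest replicate inhibition of at least 50% and at least 75% of replicates reaching 50%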;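 also: plate controls were DMSO neutral control for no effect and GW8510 at 10 µM for full effect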
SMARCA2 activ = activators of SMARCA2 function | MG213 cells, MMTV-luciferase reporter, dexamethasone, overnight | hit rate 1% among 370,000 | activation, % at 9.1 µM; in the data active = activation above about 7.8%;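 also: 0% = vehicle wells and 100% = reference activator wells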
Dyrk1A ADPGlo = blocks rat Dyrk1A kinase activity | ADP-Glo luminescence, NFATc1 peptide | Q63470 | inhibition, % at 12.5 µM | hit rate 0.43% among 310,000; in the data active = inhibition above about 50%;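 also: plate controls were vehicle with enzyme for no effect and no enzyme for full effect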
dFosB act-2 = enhances mouse delta FosB homodimer binding to DNA | activation, % at 24.9 µM | 2,400 tested, under 10 active | purified delta FosB, TAMRA-CDK5 oligo fluorescence polarization; normalised: neutral wells 0, positive control 100 | shares compounds with dFosB act-1 | AID 588690;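 active = highest replicate activation at or above 34% and every replicate reaching that threshold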;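 also: higher polarization means more probe DNA bound by delta FosB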
* = called active by the depositor; ! = not confirmed by another sample. The list is not random: actives were taken first. Their share in the collection is about 3.2%.

Results for COC(=O)c1ccc(OCC(=O)Nc2ccsc2C(=O)OC)cc1 ?
esBAF inh: -8; Rtt109 HAT inh: 3; dFosB act-1: 36*; CDK5 p35 inh: 2; SMARCA2 activ: -3; Dyrk1A ADPGlo: 4; dFosB act-2: 2

What do the screens show for `O=C(CSc1nc2cc(Cl)c(Cl)cc2[nH]1)c1ccc2c(c1)OCO2`?
esBAF inh: 5; Rtt109 HAT inh: -7; dFosB act-1: 28*; CDK5 p35 inh: 3; SMARCA2 activ: -3; Dyrk1A ADPGlo: 5; dFosB act-2: 4

How did COc1ccc(-c2csc(NC(=O)C3CCN(c4ncnc5sc(C)c(C)c45)CC3)n2)cc1OC do in these assays?
esBAF inh: -31; Rtt109 HAT inh: 11; dFosB act-1: 26*; CDK5 p35 inh: -1; SMARCA2 activ: -8; Dyrk1A ADPGlo: 18; dFosB act-2: -2

How did O=C(c1ccccc1)N1C[C@H]2[C@@H](c3ccccc31)[C@H](CO)N2C(=O)Nc1ccccc1Cl do in these assays?
esBAF inh: -3

What do the screens show for `COc1ccccc1NC(=O)Cn1nnc(C(=O)Nc2ccccc2)c1N`?
esBAF inh: -3; Rtt109 HAT inh: -7; dFosB act-1: 33*; CDK5 p35 inh: -1; SMARCA2 activ: -3; Dyrk1A ADPGlo: 5; dFosB act-2: 6

Results for NC(=O)CC(NC(=O)c1ccc(Br)cc1)c1ccc(NC2CCCCC2)c([N+](=O)[O-])c1 (centres undefined) ?
esBAF inh: -13; Rtt109 HAT inh: -9; dFosB act-1: 42*; CDK5 p35 inh: 1; SMARCA2 activ: 0; Dyrk1A ADPGlo: 10; dFosB act-2: 8

What do the screens show for `CN(C)CCN(C(=O)c1ccc2ccccc2c1)c1nc2c(F)cc(F)cc2s1`?
esBAF inh: -2; Rtt109 HAT inh: -16; dFosB act-1: 36*; SMARCA2 activ: -3; dFosB act-2: 7

How did S=c1[nH]ncn1/N=C/c1ccc(Br)cc1 do in these assays?
Rtt109 HAT inh: -1; dFosB act-1: -3; CDK5 p35 inh: 5; SMARCA2 activ: 0; Dyrk1A ADPGlo: -1

Results for CN1CCN(c2nc(Nc3ccc(F)cc3)nc(Nc3ccc(F)cc3)n2)CC1 ?
esBAF inh: -10; Rtt109 HAT inh: -10; dFosB act-1: 40*; CDK5 p35 inh: 2; SMARCA2 activ: 0; Dyrk1A ADPGlo: 0; dFosB act-2: -2

Results for C[C@@H]1CN([C@H](C)CO)C(=O)c2cccc(NC(=O)Nc3ccccc3)c2O[C@@H]1CN(C)Cc1ccc(C(=O)Nc2ccccc2N)cc1 ?
esBAF inh: -22

Results for CCOC(=O)c1c(C)[nH]c(C)c1C(=O)CSc1nnc(-c2cc(OC)c(OC)c(OC)c2)o1 ?
esBAF inh: 5; Rtt109 HAT inh: -9; dFosB act-1: 33*; CDK5 p35 inh: 1; SMARCA2 activ: -2; Dyrk1A ADPGlo: -3; dFosB act-2: 5

How did CCc1cc2cc3c(cc2nc1SCC(=O)Nc1cc(C)on1)OCO3 do in these assays?
esBAF inh: -6; Rtt109 HAT inh: -7; dFosB act-1: 49*; CDK5 p35 inh: 0; SMARCA2 activ: -3; Dyrk1A ADPGlo: -7; dFosB act-2: -2

What do the screens show for `Cc1ccc(-n2c(SCC(=O)NCc3ccco3)nc3sc(C)c(C)c3c2=O)cc1`?
esBAF inh: 0; Rtt109 HAT inh: 9; dFosB act-1: 31*; CDK5 p35 inh: 0; SMARCA2 activ: -2; Dyrk1A ADPGlo: 1; dFosB act-2: 2

What do the screens show for `O=C(NC1CCCC1)N[C@@H]1CC[C@H](CC(=O)N2CCOCC2)O[C@@H]1CO`?
esBAF inh: -1

Results for CO[C@H]1CN(C)C(=O)c2ccc(NC(=O)C3CCC3)cc2OC[C@@H](C)N(Cc2ccncc2)C[C@@H]1C ?
esBAF inh: -1

Results for O=C(CSc1nnc2c(n1)[nH]c1ccc(S(=O)(=O)N3CCOCC3)cc12)Nc1ccccc1Cl ?
esBAF inh: 2; Rtt109 HAT inh: -8; dFosB act-1: 26*; CDK5 p35 inh: 0; SMARCA2 activ: -1; Dyrk1A ADPGlo: 1; dFosB act-2: -1

How did COC(=O)c1nn(-c2ccccc2)nc1-c1nn(-c2ccccc2)nc1C(=O)OC do in these assays?
esBAF inh: 31; Rtt109 HAT inh: -6; dFosB act-1: 23*; CDK5 p35 inh: 0; SMARCA2 activ: -2; Dyrk1A ADPGlo: 0; dFosB act-2: 3

Results for CCOc1ccc(-c2ccc(SCC(=O)Nc3nnc(CC)s3)nn2)cc1 ?
Rtt109 HAT inh: 1; dFosB act-1: -4; CDK5 p35 inh: 3; SMARCA2 activ: 3; Dyrk1A ADPGlo: 13

What do the screens show for `O=[N+]([O-])c1ccc(OCCOc2ccccc2/C=N/n2cnnc2)cc1`?
esBAF inh: 5; Rtt109 HAT inh: 7; dFosB act-1: 36*; CDK5 p35 inh: 0; SMARCA2 activ: 2; Dyrk1A ADPGlo: -1; dFosB act-2: 5

Results for CC(=O)c1cc2c(cc1N/C(=N/S(=O)(=O)c1ccc(Br)cc1)c1ccccc1)OCO2 ?
esBAF inh: -10; Rtt109 HAT inh: -8; dFosB act-1: 62*; CDK5 p35 inh: 5; SMARCA2 activ: 3; Dyrk1A ADPGlo: 4; dFosB act-2: -1

How did N#C/C(=C\c1c(F)cccc1Cl)c1nn(-c2ccccc2)c(-n2cccc2)c1C#N do in these assays?
Rtt109 HAT inh: -9; dFosB act-1: -16; CDK5 p35 inh: -2; SMARCA2 activ: -5

What do the screens show for `O=C(C[C@@H]1C=C[C@@H](NC(=O)C2CCC2)[C@@H](CO)O1)NCc1ccncc1`?
esBAF inh: 1

What do the screens show for `COc1ccc(/C=N/NC(=O)c2ccco2)cc1COc1ccc(F)cc1`?
esBAF inh: -5; Rtt109 HAT inh: 2; dFosB act-1: 75*; CDK5 p35 inh: 1; SMARCA2 activ: 4; Dyrk1A ADPGlo: -3; dFosB act-2: 3

What do the screens show for `COc1cccc(C(=O)Nc2cccc3ccccc23)c1OC`?
esBAF inh: 17; Rtt109 HAT inh: 4; dFosB act-1: 1; CDK5 p35 inh: -1; SMARCA2 activ: -2; Dyrk1A ADPGlo: 8

Results for Oc1c(C=Nc2ccccc2)sc2ccccc12 ?
Rtt109 HAT inh: 3; dFosB act-1: 1; CDK5 p35 inh: -4; SMARCA2 activ: 3; Dyrk1A ADPGlo: 8

Results for O=C(NCC1CC1)[C@H]1[C@H](CO)[C@H]2Cn3c(ccc(-c4ccc(F)cc4)c3=O)[C@@H]1N2 ?
esBAF inh: -1
